Sampled rows, rich in hits. Any-hit rate of the full collection: about 10%.
Pf growth 96h = inhibits malaria parasite growth, 96 h; P. falciparum luciferase reporter growth, 96 h; Potency, µM (titrated, usually from 28.7 µM), usual class: inhibitors; hit rate 6.9% among 320,000; AID 504834; active means well fitted inhibition curve with a large enough effect; inconclusive means small, poorly fitted or top-dose-only effect, or another doubt; inactive means no such curve, though single readings can be large or run the other way
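P. falciparum expressing integrated firefly luciferase, in erythrocytes at 2% hematocrit, 0.05% parasitemia, incubated with compounds 96 h at 37 C, 5% CO2. Growth inhibition read as loss of luminescence; two-generation exposure targets delayed-death apicoplast inhibitors.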
Pf growth 48h = inhibits P. falciparum growth in the first generation, 48 h | Potency, µM (titrated, usually from 28.7 µM), most hits filed as inhibitors | hit rate 5.9% among 310,000 | P. falciparum luciferase growth in erythrocytes, 48 h; active means well fitted inhibition curve with a large enough effect; inconclusive means small, poorly fitted or top-dose-only effect, or another doubt; inactive means no such curve, though single readings can be large or run the other way
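Compounds are pin-transferred into medium, infected erythrocytes (2% hematocrit, 0.1% parasitemia final) are added, and plates sit one parasite generation at 37 C in 5% CO2. Detection reagent is then added and luminescence measured.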
NS1 inh = inhibitors of influenza NS1 protein function | Potency, µM (doses to about 46.1 µM) | hit rate 0.4% among 270,000 | AID 2326; further: actives are rising curves; nearly all actives have a fitted effect of over 50% in size
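In this qHTS, NS1 from influenza A is expressed in budding yeast, where it slows growth. Cells are switched from glucose to 2% galactose medium (pH 6.0, -URA), treated with compound, and growth recovery is read at OD600.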
SARS PLpro yeast = inhibitors of SARS-CoV papain-like protease in yeast; hit rate 0.19% among 330,000; S. cerevisiae expressing SARS-CoV PLpro, growth rescue; AID 485353; Potency, µM (titrated, usually from 32.9 µM), usual class: activators; further: nearly all actives have a fitted effect of over 55% in size
Of the large screens only hits and unclear results are named; the others gave an inactive call. Unless noted, the call rests on the fitted dose curve.

COc1cc(NC(=O)c2cc3c(Cl)nc4ccccc4c3s2)cc(OC)c1OC	Pf growth 96h inconclusive, Pf growth 48h 0.83µM
Cc1cc(NC(=O)c2cccc(S(=O)(=O)N3CCCCCC3)c2)no1	Pf growth 96h 8.3µM, SARS PLpro yeast inconclusive (no result: Pf growth 48h)
Cn1c(SCC(=O)C(C)(C)C)nnc1-c1ccncc1	none (no result: Pf growth 48h)
COc1ccccc1N1CC=C(c2cccc([N+](=O)[O-])c2)NC1=O	none
Cc1cccc(NS(=O)(=O)c2ccc(C)c(C(=O)N(C)C3CCN(C)CC3)c2)c1	none (no result: NS1 inh)
CC1CCN(c2nc(-c3ccncc3)nc3ccccc23)CC1	Pf growth 96h 4.7µM, Pf growth 48h 4.1µM
COC(=O)C1=C(CN2CCc3ccccc32)NC(=O)NC1c1cc(C)ccc1C (stereo not drawn)	Pf growth 48h 10µM, NS1 inh inconclusive (no result: Pf growth 96h)
COc1cc2cc(C(c3nnnn3C3CCCC3)N3CCc4ccccc43)c(=O)[nH]c2cc1OC (stereo not drawn)	Pf growth 96h 9.3µM, Pf growth 48h inconclusive
Cc1cnc(C(=O)OCC(=O)c2cccc3ccccc23)cn1	none (no result: NS1 inh)
NC(=O)c1nsc(C(=O)N(c2ccccc2)C(C(=O)NCC2CCCO2)c2ccc3ncccc3c2)c1N (stereo not drawn)	Pf growth 96h inconclusive, Pf growth 48h 12µM
CCn1cc(Cl)c(C(=O)Nc2ccccc2C(N)=O)n1	Pf growth 96h 13µM (no result: NS1 inh)
CCNc1nc(NCC)n2c(SCC(=O)N(CC)C3CCCCC3)nnc2n1	Pf growth 96h 7.38µM, Pf growth 48h inconclusive
O=C(Nc1ccccc1)Nc1cccc(Cl)c1Cl	none
CCOC(=O)[C@H]1[C@H]2COc3ccc(OC)cc3[C@@H]2N2C(=O)c3cc(OC)c(OC)cc3NC(=O)[C@@]12C	Pf growth 96h inconclusive, Pf growth 48h 11.7µM (no result: NS1 inh)
COc1ccc(NC(=S)NCCc2ccccc2)c(C)c1	Pf growth 96h 15µM, Pf growth 48h inconclusive
Cc1ccc(NS(=O)(=O)c2ccc(C(=O)Nc3nncs3)cc2)cc1	none (no result: Pf growth 96h, Pf growth 48h, NS1 inh)
COc1ccccc1N1CCN(C(=O)c2ccc3nc(-c4ccco4)c(-c4ccco4)nc3c2)CC1	Pf growth 48h inconclusive, NS1 inh 14µM (no result: Pf growth 96h)
O=C(CCc1ccc(Oc2cc([N+](=O)[O-])cc([N+](=O)[O-])c2)cc1)N1CCCCC1	Pf growth 96h inconclusive, Pf growth 48h 12µM
CNC(=O)c1ccc(NC(=O)Cc2ccc(S(=O)(=O)N3CCOCC3)s2)cc1	Pf growth 96h 15µM (no result: NS1 inh)
CCOC(=O)NC(=O)CSc1nc(C)cc(C)c1C#N	Pf growth 96h 9.3µM
COc1cccc(CNC(=O)CCCn2nc(C)n3c(cc4sccc43)c2=O)c1	Pf growth 96h inconclusive
O=C(CN1C(=O)NC2(CCCCCC2)C1=O)NCCc1ccccc1	Pf growth 48h inconclusive (no result: NS1 inh)
COc1cc(-c2nc3ccccc3nc2-c2ccc(O)c(OC)c2)ccc1O	Pf growth 48h inconclusive
CCc1ccc(NC(=O)c2sc3nc4n(c(=O)c3c2C)CCC4)cc1	Pf growth 96h inconclusive
Cc1c(NC(=O)CN(c2ccc(F)cc2)S(=O)(=O)c2ccccc2)c(=O)n(-c2ccccc2)n1C	Pf growth 96h inconclusive
NC(=O)c1ccc(NC(=O)CN2CCN(c3ccccc3)CC2)cc1	Pf growth 96h inconclusive
CN(C)CCNC(=O)c1cccc(S(=O)(=O)Nc2ccc(F)cc2)c1	none
Cc1c(Cl)c([N+](=O)[O-])nn1CCCC(=O)Nc1ccc(Cl)cc1Cl	Pf growth 96h 12µM
COc1cc(OC)cc(-c2c(-c3cccs3)c3cc(-c4ccc(OC)c(OC)c4)ccc3n2C)c1	Pf growth 96h inconclusive, Pf growth 48h 6.57µM (no result: NS1 inh)
CCOc1ccccc1N(C(=O)c1snc(C(N)=O)c1N)C(C(=O)NCC1CCCO1)c1ccc2ncccc2c1 (stereo not drawn)	Pf growth 96h inconclusive, Pf growth 48h inconclusive
Cc1ccc(NC2CCCN(C(=O)CCCN3CCCCC3=O)C2)cc1C (stereo not drawn)	Pf growth 96h inconclusive, Pf growth 48h inconclusive
COc1ccc(NC(=O)c2c(NC(=O)CNCc3ccco3)sc3c2CCC3)c(OC)c1	Pf growth 48h inconclusive
CCC(=O)Nc1nc(C)c(-c2csc(Nc3ccccn3)n2)s1	none (no result: NS1 inh)
O=C(C1CCC(=O)N(C2CCCC2)C1)N1CCN(Cc2cccc(Cl)c2)CC1 (stereo not drawn)	none
O=C(CC1C(=O)NCCN1CCCc1ccccc1)NCCc1ccccc1Cl (stereo not drawn)	Pf growth 96h inconclusive, Pf growth 48h 13.1µM
O=c1c2ccccc2nnn1CCN1CCOCC1	none
CCn1cnc2c1c(=O)n(Cc1cccc(Br)c1)c(=O)n2Cc1ccccc1	Pf growth 48h inconclusive
O=C(c1cc(C(=O)NCc2ccccc2)c(=O)n(Cc2ccccc2)c1)c1cc(Cl)ccc1O	Pf growth 96h 0.66µM, Pf growth 48h 2.3µM
CCn1c(SC(C)C(=O)NCC2CCCO2)nc2scc(-c3ccccc3)c2c1=O (stereo not drawn)	Pf growth 96h 2.9µM, Pf growth 48h 7.4µM (no result: NS1 inh)
CC(C)(CO)C(O)C(=O)NCCCC(=O)O (stereo not drawn)	none (no result: NS1 inh, SARS PLpro yeast)
O=C(NCCc1ccccc1)c1cc2ccccc2oc1=O	Pf growth 96h 9.3µM
C[C@H](CN(C)C)C(O)(c1ccccc1)c1ccccc1	none (no result: Pf growth 96h, Pf growth 48h, SARS PLpro yeast)
Cc1c(C(=O)N2CCCCC2CCN2CCCC2=O)oc2c(F)cccc12 (stereo not drawn)	none
COc1cc(-c2nc3c(c(C)nn3-c3ccccc3)c3cc(OC)c(OC)cc23)ccc1O	Pf growth 96h inconclusive, Pf growth 48h 2.9µM
CN1C(=O)N(C)C(NC(=O)Nc2ccccc2)C1NC(=O)Nc1ccccc1 (stereo not drawn)	Pf growth 96h 2.3µM
CC(C)OCCCN(C)C1CCN(S(=O)(=O)c2ccc(-c3cc(C(F)(F)F)no3)s2)CC1	Pf growth 96h inconclusive, Pf growth 48h 12µM
CC(C)NC(=O)CCS(=O)(=O)c1ccc(Br)s1	Pf growth 96h 0.47µM
O=C(Cn1cnc([N+](=O)[O-])c1)NCc1ccc(F)cc1	Pf growth 96h 6.6µM
CCOC(=O)c1sc2nc(N3CCOCC3)c3c(c2c1N)CCC3	Pf growth 96h inconclusive, Pf growth 48h inconclusive
COc1ccc(OCCCC(=O)Nc2cc(S(=O)(=O)N3CCCCC3)ccc2C)cc1	Pf growth 96h inconclusive, Pf growth 48h inconclusive (no result: NS1 inh)
O=[N+]([O-])c1ccc2c(c1)Cc1cc(N=Cc3ccc4c(c3)OCO4)ccc1-2	none (no result: Pf growth 96h, Pf growth 48h, SARS PLpro yeast)
COC(=O)C1=C(C)NC(C)=C(C(=O)OCC2CCCO2)C1c1cccc(Br)c1 (stereo not drawn)	Pf growth 96h inconclusive, Pf growth 48h 9.3µM
CC1CCCN(CCCNC(=O)c2nn(C)c3c2CS(=O)(=O)c2ccccc2-3)C1 (stereo not drawn)	Pf growth 96h inconclusive
COc1cccc(C2CC(c3ccccc3Cl)Nc3ncnn32)c1 (stereo not drawn)	none (no result: Pf growth 96h, Pf growth 48h, SARS PLpro yeast)
Cc1cc2c(c(=O)o1)C1(C(=O)N(C)c3ccccc31)C(C#N)=C(N)O2 (stereo not drawn)	Pf growth 96h inconclusive
Cc1ccc(-c2nc(SCC(N)=O)c(C#N)c3c2CCCC3)cc1	Pf growth 96h inconclusive (no result: Pf growth 48h)
CCOc1ccc(NC(=O)COC(=O)Cc2ccsc2)cc1	none (no result: Pf growth 96h, Pf growth 48h, NS1 inh)
c1ccc(NC2=NCCN2CCC2CCCCC2)cc1	Pf growth 96h inconclusive
Cc1ccccc1NC(=O)c1cc(C(=O)c2cc(Cl)ccc2O)cn(-c2ccccc2C)c1=O	Pf growth 96h 0.74µM, Pf growth 48h 0.47µM
CCCCC(=O)NC(c1ccc([N+](=O)[O-])cc1)c1c(O)ccc2ccccc12 (stereo not drawn)	Pf growth 48h 10µM

High-throughput results (PubChem)
